Screening data (PubChem)
Beta cell apopt = beta cell apoptosis inhibition; AID 435005; protection from apoptosis, % (concentration not given with the values); INS-1E cytokine-induced death, ATP luminescence, 48 h; percent of positive-control rescue, neutral wells zero; 0.8% of 300,000 active;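 active means Every replicate reaches about 75%, or at least half do and their mean reaches it too, limit read from the data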;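 further: 0% = cytokine-treated negative control wells and 100% = positive control rescue; higher means more ATP so stronger rescue from cytokine killing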
Jurkat NFkB inh = inhibitors of the PMA/ionomycin-induced NF-kB reporter in Jurkat cells; 0.53% of 330,000 active; PMA/ionomycin-induced NF-kB luciferase reporter, luminescence; inhibition, % at 4 µM; AID 435003; in the data active means inhibition above about 50%
697 NFkB inh = lowers PMA/ionomycin-induced NF-kB signal in 697 B cells | 0.33% of 330,000 active | 697 B-cell NF-kB luciferase reporter, 16 h | inhibition, % at 4 µM; in the data active means inhibition above about 35%
Gli-Sufu block = blocks Gli-Sufu signaling in a luciferase reporter. Sufu-KO-LIGHT fibroblasts, Gli luciferase reporter luminescence. inhibition, % at 5 µM. 0.74% of 340,000 active;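 active means inhibition above about 55%, limit read from the data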;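 further: 0% = DMSO-treated cells and 100% = wells with medium but no cells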
Mdm2-MdmX inh = disrupts the human Mdm2-MdmX interaction; O15151+Q00987; SaOS-2 split-luciferase Mdm2/MdmX complementation, luminescence; inhibition, % at 8 µM; 3% of 330,000 active; AID 485346;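 active means inhibition of at least 50% at 8 µM in the primary screen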
Jurkat NFkB conf = inhibitors of the PMA/ionomycin-induced NF-kB reporter in Jurkat cells, retest. AID 435020. inhibition, % at 4 µM. Jurkat NF-kB luciferase, 16 h. 27% of 2,700 active. shares compounds with Jurkat NFkB inh;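 active means inhibition reaching about 45% at 4 µM in either replicate, limit read from the data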;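 further: plate controls were PMA/ionomycin stimulated DMSO wells for no effect and unstimulated DMSO wells for full effect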
697 NFkB conf = lowers PMA/ionomycin-induced NF-kB signal in 697 B cells. shares compounds with 697 NFkB inh. 697 B-cell NF-kB luciferase, 16 h. inhibition, % at 4 µM. 35% of 2,000 active; in the data active means inhibition mostly above about 28%, no sharp cut-off; inactive means mostly below about 22%
Numbers without * were called inactive; i = inactive; . = no result shown. Rows were chosen to be rich in hits. Some 4% of all compounds tested hit in one or more screens of this group.

SMILES	Beta cell apopt	Jurkat NFkB inh	697 NFkB inh	Gli-Sufu block	Mdm2-MdmX inh	Jurkat NFkB conf	697 NFkB conf
O=C(O)c1ccc(CSc2nc3ccccc3c(=O)n2-c2ccccc2)cc1	2	8	19	2	-14	.	.
Cc1ccc(S(=O)(=O)Nc2ccccn2)cc1[N+](=O)[O-]	-1	-9	-3	-5	8	.	.
O=C(Nc1nc2ccccc2s1)c1ccccc1	12	-220	-261	-123	-210	-147	-311
CCOC(=O)c1cc(C)n(CCc2ccccc2)c1C	7	-30	-85	-16	-38	.	.
Cc1ccc(-c2nc(Nc3ccccc3)n[nH]2)cc1	-3	-162	-280	-137	-227	-160	-367
Cc1c(C(=O)O)sc(S(=O)(=O)N2CCN(C(=O)CC(C)c3ccccc3)CC2)c1C(=O)O (configuration not stated)	.	.	.	-1	.	.	.
CC(=O)CC1=NC(C)(C)Cc2ccccc21	-2	7	8	-6	-8	.	.
Nc1ccc2ncccc2c1N	-3	.	.	8	.	.	.
O=C(O)CSCC(=O)Nc1ccc(C2CCCCC2)cc1	-4	63*	90*	38	34	78*	83*
O=C(CCCN1C(=O)/C(=C\c2ccccc2)SC1=S)Nc1ccc(O)cc1C(=O)O	0	2	-27	-2	0	.	.
Cc1ccc(-c2nc3nc4ccccc4nc3n2Cc2ccco2)cc1	6	-48	-257	-9	-102	.	-250
CCC(C)Sc1nc2c(cnn2-c2ccc(C)c(C)c2)c(=O)[nH]1 (configuration not stated)	2	0	-11	3	11	.	.
O=C(c1ccc(Cn2ccc([N+](=O)[O-])n2)cc1)N1CCN(Cc2ccccc2)CC1	-17	2	-6	2	-2	.	.
Cc1cc(C2(c3ccc(O)c(C)c3)OC(=O)c3ccccc32)ccc1O	6	-8	-10	-7	30	.	.
CCOC(=O)c1c(NC(=O)CN2CCN(S(=O)(=O)c3cc(Cl)ccc3Cl)CC2)sc(C(=O)N(C)C)c1C	.	.	.	8	.	.	.
Cc1onc(-c2c(F)cccc2Cl)c1C(=O)NCc1ccc(S(N)(=O)=O)cc1	-4	10	-1	7	-10	.	.
O=C(COC(=O)c1ccc[nH]c1=O)Nc1ccc(N2CCCCC2)cc1	-7	51*	79*	54	-40	70*	80*
COc1ccc(-c2cn(Cc3ccc4ccccc4c3)nn2)cc1	-8	-15	-14	-19	-4	.	.
Cc1cc(NCc2ccccc2)n2ncc(-c3ccccc3)c2n1	1	-135	i	-76	-27	.	-397
Cc1cccc(C(=O)NC(C(=O)Nc2ccccc2N2CCOCC2)C(C)C)c1 (configuration not stated)	-3	6	12	-18	9	.	.
O=C(Nc1nc(-c2ccc(F)c(F)c2)cs1)c1ccc(OCC2CCCO2)cc1 (configuration not stated)	6	58*	50*	12	22	63*	33*
CC/C(=N\NC(=O)c1csc(C)c1C)c1cccs1	-2	-157	-157	-107	-160	-29	.
COc1ccc(NC(=O)COC(=O)c2cccn2C)cc1S(=O)(=O)N1CCCCC1	7	0	-7	-25	22	.	.
O=C(O)c1cccc(NC(=S)NC(NC(=O)c2ccco2)C(Cl)(Cl)Cl)c1 (configuration not stated)	-5	6	11	13	20	.	.
CCOc1ccccc1CN1CCN(CCCn2cccn2)CC1CCO (configuration not stated)	0	7	16	18	8	.	.
SMILES	Beta cell apopt	Jurkat NFkB inh	697 NFkB inh	Gli-Sufu block	Mdm2-MdmX inh	Jurkat NFkB conf	697 NFkB conf
COc1cc2ccccc2cc1C(=O)NC1CCCC1	0	-43	-17	-26	-39	.	.
Cc1cccn2c(=O)c(C=C(C#N)C#N)c(N3CCN(c4cccc(Cl)c4)CC3)nc12	5	-23	-11	25	26	.	.
Cc1cccc(NC(=O)CSc2nc3[nH]ncc3c(=O)n2-c2ccccc2)c1	-7	11	19	.	22	.	.
Cc1cc(-c2cc(C(=O)NCc3ccccc3)on2)nc(S(C)(=O)=O)n1	-9	52*	51*	18	24	34	42*
O=C(Nc1ccc(-c2nc3ccccc3o2)cc1)c1cccnc1	19	-100	-196	-56	-179	.	.
C/C=C/n1ccnc1CC(O)(c1ccccc1)c1ccc(C)cc1 (configuration not stated)	16	6	4	8	32	.	.
Cc1ccccc1-c1nc(CN2CCC(C(=O)NC3CCCCC3)CC2)c(C)o1	-1	10	-7	47	4	.	.
COc1ccc(-c2csc(-c3cccs3)n2)c(OC)c1	.	-186	-119	-111	-300	-131	.
Cc1ccc(CNC(=O)CS(=O)(=O)Cc2nc(-c3ccc(C)cc3)oc2C)cc1	-4	2	-26	-1	-11	.	.
O=C(CCc1ccccc1)NC(NC(=S)Nc1ccc(Cl)cc1)C(Cl)(Cl)Cl (configuration not stated)	23	10	4	-18	43	.	.
Cc1noc(C)c1COc1ccccc1C(=O)NC(C)c1ccc(F)cc1 (configuration not stated)	.	.	.	5	.	.	.
CCCCCc1ccc(S(=O)(=O)NCCc2ccncc2)cc1	8	-4	-32	13	2	.	.
CCCN1CCN(C(=O)C2CCCN(c3ncnc4c3nc3n4CCCCC3)C2)CC1 (configuration not stated)	-3	4	-7	21	-28	.	.
COc1cccc(-c2cc(C(=O)Nc3ccncc3)c3ccccc3n2)c1	15	0	-65	1	-5	.	.
COc1ccc2nc(NC(=O)c3ccoc3C)sc2c1	43	-191	-251	-78	-78	-92	-324
Cc1ccc(S(C)(=O)=O)cc1C(=O)NC(C)C1CC2CCC1C2 (configuration not stated)	-1	10	10	-8	6	.	.
Cc1ccc(S(=O)(=O)N2CCCCC2)cc1C(=O)N1CCCCCC1	-6	4	12	25	-24	.	.
CCOc1ccccc1C1CC(=O)Nc2cc(OC)c(OC)c(OC)c21 (configuration not stated)	2	-7	27	13	44	.	.
COc1cccc(-c2nc(-c3ccc(Br)o3)no2)c1	1	-187	-250	-96	-18	-134	.
O=C(Nc1nc2ccc(F)cc2s1)C1=COCCO1	13	-100	-250	-73	11	.	-76
CCCCC(=O)Nc1ccc(C(=O)NCCN2CCOCC2)cc1	-3	19	-1	-2	8	.	.
CCC(=O)Nc1sc(Cc2ccc3c(c2)OCO3)c(C)c1C(N)=O	-13	3	-7	-2	4	.	.
COc1cc(NC(=O)CN2CCN(C(=O)C3CCCO3)CC2)c(OC)cc1Cl (configuration not stated)	-15	0	-3	-1	14	.	.
CC(=O)N/N=C/c1cc(C(C)(C)C)cc(/C=N/NC(C)=O)c1O	19	.	.	0	.	.	.
CC(=O)Nc1ccccc1OCC(=O)c1cc(C)n(Cc2cccs2)c1C	111*	56*	96*	79*	-9	58*	65*
CCC(C)(C)NC(=S)Nc1ccc(-c2nc3ccc(C)cc3s2)cc1	8	-175	-157	-97	-295	-128	.
Cc1cc(C(=O)O)cc(S(=O)(=O)Nc2ccccc2C(=O)NC(C)c2ccccc2)c1C (configuration not stated)	-7	2	9	-7	10	.	.
